Measured values as given in PubChem BioAssay (NCATS).
Several values for one entry are separate records, joined by “and”; a condition that tells them apart may be missing. Identical values can stand only once. Inconclusive results are not listed. Entries that show only a call come without a potency. Unmarked numbers belong to inactive results. Activity calls are given as the source filed them. Calls follow the shape of the dose curve; as a rule, active = well fitted curve in the direction sought with a large enough effect; inconclusive = small, poorly fitted or top-dose-only effect, or another doubt; inactive = no such curve, though single readings can be large; an effect the other way counts as inactive or inconclusive.

What was measured:
[1] = Primary qHTS for inhibitors of nuclear receptor binding SET domain protein 2 (NSD2) in an isogenic RCH-ACV NSD2 p.E1099K mutant (9B) (AID 1645876); conditions: RCH-ACV NSD2 E1099K (9B) viability, CellTiter-Glo, 72 h; series mostly up to 44.9 µM
[2] = Primary qHTS for inhibitors of nuclear receptor binding SET domain protein 2 (NSD2) in an RCH-ACV wild type WT cells (2C) (AID 1645877); conditions: RCH-ACV (leukaemia line) NSD2 WT (2C) viability, CellTiter-Glo, 72 h; series mostly up to 44.9 µM
Also: nearly all actives have a fitted effect of over 70% in size.
Potency is read from the fitted curve at half-maximal effect.

Structure (SMILES): CNC(=O)c1ccc(Nc2ncc(C(F)(F)F)c(NCc3nccnc3N(C)S(C)(=O)=O)n2)cc1
- Potency [1]: 2.58 µM (active) and 1.66 µM (active)
- Potency [2]: 2.05 µM (active) and 1.86 µM (active)

Structure (SMILES): N[C@H]1C[C@H]1c1ccc(-c2cccc(O)c2)cc1
- Potency [1]: inactive
- Potency [2]: inactive

Structure (SMILES): Cn1ccnc1CCOC(c1cc2nccc(C(=O)O)c2[nH]1)c1ccccc1Cl (configuration not stated)
- Potency [1]: inactive
- Potency [2]: inactive

Structure (SMILES): COc1c(C)c(OCC=C(C)C)cc2c1C(=O)NC2=O
- Potency [1]: inactive
- Potency [2]: inactive

Structure (SMILES): C=CC(C)(C)O[C@@H]1O[C@H](CO[C@@H]2OC[C@](O)(CO)[C@H]2O)[C@@H](O)[C@H](O)[C@H]1O
- Potency [1]: inactive
- Potency [2]: inactive

Structure (SMILES): C/C=C/C=C/C(CC(=O)O)Nc1ccc(C=O)cc1 (configuration not stated)
- Potency [1]: inactive
- Potency [2]: inactive

Structure (SMILES): O=c1c2cccnc2n(-c2cccc([N+](=O)[O-])c2)c(=O)n1Cc1ccncc1
- Potency [1]: inactive
- Potency [2]: inactive

Structure (SMILES): COc1ccccc1CC(C(=O)O)N(C)C(=O)c1ccccc1 (configuration not stated)
- Potency [1]: inactive
- Potency [2]: inactive

Structure (SMILES): OCc1ccccc1O[C@@H]1O[C@H](CO)[C@@H](O)[C@H](O)[C@H]1O
- Potency [1]: inactive
- Potency [2]: inactive

Structure (SMILES): CC(C)NC[C@H](O)COc1ccc(CCOCC2CC2)cc1
- Potency [1]: inactive
- Potency [2]: inactive

Structure (SMILES): CC(=O)OC1C(O)CC(O[C@@H]2O[C@H](CO)[C@@H](O)[C@H](O)[C@H]2O)C2CCC3C(=O)OC(c4ccoc4)CC3(C)C21 (some centres not stated)
- Potency [1]: inactive
- Potency [2]: inactive

Structure (SMILES): CCC(C)/C=C(C)/C=C/C1=CC2=C(Cl)C(=O)C(C)(OC(C)=O)C(=O)C2=CN1CCCC(=O)O (configuration not stated)
- Potency [1]: inactive
- Potency [2]: inactive

Structure (SMILES): C[C@@H]1CC[C@]2(C(=O)O)CC[C@]3(C(=O)O)C(=CCC4[C@@]5(C)CC[C@H](O[C@@H]6O[C@@H](C)[C@H](O[C@@H]7O[C@H](CO)[C@@H](O)[C@H](O)[C@H]7O)[C@@H](O)[C@H]6O)C(C)(C)C5CC[C@]43C)C2[C@H]1C (some centres not stated)
- Potency [1]: inactive
- Potency [2]: inactive

Structure (SMILES): C[C@@H]1C/C=C/C=C\C=C\C=C\[C@H](O[C@@H]2O[C@H](C)[C@@H](O)[C@H](N)[C@@H]2O)C[C@@H]2O[C@](O)(C[C@@H](O)C[C@H]3O[C@@H]3/C=C/C(=O)O1)C[C@H](O)[C@H]2C(=O)O
- Potency [1]: inactive
- Potency [2]: inactive

Structure (SMILES): CCOc1c2c(c(OCC)c3ccccc13)C(=O)N(c1ccc(CC(=O)NS(=O)(=O)c3ccccc3)cc1)C2
- Potency [1]: inactive
- Potency [2]: inactive

Structure (SMILES): CN[C@@H]1[C@@H](O)[C@@H](O[C@@H]2[C@@H](O)[C@H](O[C@H]3O[C@H](CN)[C@@H](O)[C@H](O)[C@H]3O)[C@@H](N)C[C@H]2NC(=O)[C@@H](O)CN)OC[C@]1(C)O
- Potency [1]: inactive
- Potency [2]: inactive

Structure (SMILES): CC1=C(C)C(=O)OC(C(C)C2C(O)CC3C4C5OC5C5(O)CC(OC6OC(CO)C(O)C(O)C6O)CC(O)C5(C)C4CCC32C)C1 (configuration not stated)
- Potency [1]: inactive
- Potency [2]: inactive

Structure (SMILES): C/C(=C/CCC(CO)C1CCC2(C)C3CCC4C(C)(C)C(OC5OC(CO)C(O)C(O)C5O)CC(O)C45CC35CCC12C)COC1OC(CO)C(O)C(O)C1O (configuration not stated)
- Potency [1]: inactive
- Potency [2]: inactive

Structure (SMILES): C=C1CCC[C@]2(C)C[C@]3(O)OC(=O)C(C)=C3C[C@@H]12
- Potency [1]: inactive
- Potency [2]: inactive

Structure (SMILES): CCOC(=O)[C@H](CCc1ccccc1)CC1(C(=O)N[C@H]2CCc3ccccc3N(CC(=O)O)C2=O)CCCC1
- Potency [1]: inactive
- Potency [2]: inactive

Structure (SMILES): C=C1CC2[C@]3(C)C(=C(O)C(=O)[C@@]2(C)[C@]2(C(=O)OC)C(=O)C(C)OC(=O)[C@@]12C)C(C)(C)C(=O)CC3O (some centres not stated)
- Potency [1]: inactive
- Potency [2]: inactive

Structure (SMILES): CCC(C)/C=C(C)/C=C/C1=CC2=C(Cl)C(=O)C(C)(OC(C)=O)C(=O)C2=CN1C1CCCCN(C(CCC(N)=O)C(=O)O)C1=O (configuration not stated)
- Potency [1]: inactive
- Potency [2]: inactive

Structure (SMILES): OCC1=CC[C@@H]2C=CO[C@@H](O[C@@H]3O[C@H](CO)[C@@H](O)[C@H](O)[C@H]3O)[C@H]12
- Potency [1]: inactive
- Potency [2]: inactive

Structure (SMILES): CCn1c2ccccc2c2cc(CNC)ccc21
- Potency [1]: 23 µM (active)
- Potency [2]: 23 µM (active)

Structure (SMILES): COC(=O)C12C(=O)C(C)=C(O)C1(C)C(C)=CC1C34CCC(OC3=O)C(C)(C)C4CCC12C (configuration not stated)
- Potency [1]: inactive
- Potency [2]: inactive

Structure (SMILES): C[C@@H]1C(=O)O[C@H]2CC34[C@H]5C[C@@H](C(C)(C)C)C36[C@@H](OC(=O)[C@@H]6O)O[C@@]4(C(=O)O5)[C@]21O (some centres not stated)
- Potency [1]: inactive
- Potency [2]: inactive

Structure (SMILES): Cc1cc(O)c(C(C)C)cc1O[C@@H]1O[C@H](CO)[C@@H](O)[C@H](O)[C@H]1O
- Potency [1]: inactive
- Potency [2]: inactive

Structure (SMILES): CC(=O)O[C@@H]1C[C@]2(C)[C@@]3(CCC4[C@@]5(C)CC[C@H](O[C@@H]6O[C@H](C(=O)O)[C@@H](O)[C@H](O[C@@H]7O[C@H](CO)[C@H](O)[C@H](O)[C@H]7O[C@@H]7O[C@@H](C)[C@H](O)[C@@H](O)[C@H]7O[C@@H]7OC[C@](O)(CO)[C@H]7O)[C@H]6O[C@@H]6O[C@H](CO)[C@H](O)[C@H](O)[C@H]6O)C(C)(C)C5CC[C@]42C)O[C@@H](O)[C@]12C3CC(C)(C)[C@@H](OC(=O)/C=C/c1ccc(O)c(O)c1)[C@@H]2OC(=O)/C=C/c1ccccc1 (some centres not stated)
- activity change, negative = viability loss [1]: -5.24% [at 9.23 µM]
- activity change, negative = cell killing [2]: -4.25% [at 9.23 µM]

Structure (SMILES): COC(=O)C1=COC(O[C@@H]2O[C@H](CO)[C@@H](O)[C@H](O)[C@H]2O)/C(=C\COC(=O)c2ccc(OC3OC(CO)C(O)C(O)C3O)c(OC)c2)C1CC(=O)OCCc1ccc(O)cc1 (some centres not stated)
- outcome [1]: inactive [at 9.23 µM]
- outcome [2]: inactive [at 9.23 µM]

Structure (SMILES): C=C1CC23CC1(O)CCC2C1=CC2OC(=O)C(C)(C2O)C1C3C(=O)O (configuration not stated)
- Potency [1]: inactive
- Potency [2]: inactive

Structure (SMILES): N#CC1C(=O)Nc2scc(-c3ccc(-c4ccccc4O)cc3)c2C1=O (configuration not stated)
- Potency [1]: inactive
- Potency [2]: inactive

Structure (SMILES): COC1=CC(=O)O[C@@H](/C=C/c2ccccc2)[C@@H]1O
- Potency [1]: inactive
- Potency [2]: inactive

Structure (SMILES): COc1cc(C2c3cc(O)c(OC)cc3CC(CO)C2CO)ccc1O (configuration not stated)
- Potency [1]: inactive
- Potency [2]: inactive

Structure (SMILES): C=C1CCC2C(C)(C)C(O)CCC2(C)C1CCC(C)CCOC(=O)CCC(=O)O (configuration not stated)
- Potency [1]: inactive
- Potency [2]: inactive

Structure (SMILES): CN(NC(=O)CC(=O)NN(C)C(=S)c1ccccc1)C(=S)c1ccccc1
- Potency [1]: 40.9 nM (active) and 8.3 nM (active)
- Potency [2]: 40.9 nM (active) and 9.3 nM (active)

Structure (SMILES): C=CC(C)(O)CC/C=C(\C)C(=O)OCC1OC(OC2CCC3(C)C(CCC4(C)C3CC=C3C5CC(C)(C)C(O)CC5(C(=O)O)CCC34C)C2(C)C)C(O)C(OC2OC(CO)C(O)C(OC3OC(CO)C(O)C(OC4OC(COC5OC(CO)C(O)C(O)C5O)C(O)C(O)C4O)C3O)C2O)C1O (configuration not stated)
- outcome [1]: inactive [at 9.23 µM]
- activity change, negative = cell killing [2]: 4.93% [at 9.23 µM]

Structure (SMILES): O=C(O)C[C@H](O)C[C@H](O)/C=C/c1c(C2CC2)nc2ccccc2c1-c1ccc(F)cc1
- Potency [1]: 1.83 µM (active) and 1.18 µM (active)
- Potency [2]: 1.83 µM (active) and 934 nM (active)

Structure (SMILES): O=C(/C=C/c1ccc(O)cc1)OC[C@H]1O[C@@H](OC(=O)/C=C/c2ccccc2)[C@H](O)[C@@H](O)[C@@H]1O
- Potency [1]: inactive
- Potency [2]: inactive

Structure (SMILES): COc1cc(C(C)=O)ccc1O[C@@H]1O[C@H](CO[C@@H]2O[C@@H](C)[C@H](O)[C@@H](O)[C@H]2O)[C@@H](O)[C@H](O)[C@H]1O
- Potency [1]: inactive
- Potency [2]: inactive

Structure (SMILES): c1ccc(Cc2ncc3c(n2)CCNCC3)cc1
- Potency [1]: inactive
- Potency [2]: inactive

Structure (SMILES): C=CC1C(O[C@@H]2O[C@H](CO)[C@@H](O)[C@H](O)[C@H]2O)OC=C(C(=O)OC)C1CC(=O)O (some centres not stated)
- Potency [1]: inactive
- Potency [2]: inactive

Structure (SMILES): C=C1CCC2C(C)(COC3OC(COC(=O)CC(=O)O)C(O)C(O)C3O)CCCC2(C)C1CCC1=CCOC1=O (configuration not stated)
- Potency [1]: inactive
- Potency [2]: inactive

Structure (SMILES): C[C@@H]1C[C@H](O)/C=C/[C@H](O)[C@@H](O)CC(=O)O1
- Potency [1]: inactive
- Potency [2]: inactive

Structure (SMILES): C=CC(C)(C)C1(CC2NC(=O)C3CCCN3C2=O)C(=O)Nc2cc3c(cc21)C=CC(C)(C)O3 (configuration not stated)
- Potency [1]: inactive
- Potency [2]: inactive

Structure (SMILES): CC1CCC2(C(=O)OC3OC(CO)C(O)C(O)C3O)CCC3(C(=O)O)C(=CCC4C5(C)CCC(OC6OC(C)C(O)C(O)C6O)C(C)(C)C5CCC43C)C2C1C (configuration not stated)
- Potency [1]: inactive
- Potency [2]: inactive

Structure (SMILES): CNC(=O)c1ccc2cc([C@@]3(O)CCn4cncc43)ccc2c1
- Potency [1]: inactive
- Potency [2]: inactive

Structure (SMILES): CC(=O)O[C@@H]1C[C@@]23C[C@@]24CC[C@H](OC2OC[C@@H](O)[C@H](O)[C@H]2O)C(C)(C)[C@@H]4CC[C@H]3[C@]2(C)CC3OC4(C[C@@H](C)C3[C@@]12C)OCC1(C)OC14 (some centres not stated)
- Potency [1]: inactive
- Potency [2]: inactive

Structure (SMILES): CNC(=O)COC(=O)NCCC1CCN(c2cccc(C)n2)CC1
- Potency [1]: inactive
- Potency [2]: inactive

Structure (SMILES): C=C1CC[C@@H]2[C@](C)(CO)[C@H](O)CC[C@@]2(C)[C@@H]1C/C=C1/C(=O)OC[C@H]1O
- Potency [1]: 8.33 µM (active)
- Potency [2]: 7.42 µM (active)

Structure (SMILES): CC(/C=C/C1(O)C2(C)COC1(C)CC(=O)C2)O[C@@H]1O[C@H](CO)[C@@H](O)[C@H](O)[C@H]1O (some centres not stated)
- Potency [1]: inactive
- Potency [2]: inactive

Structure (SMILES): CC(=O)[C@@H]1CC[C@]2(C(=O)O)CC[C@]3(C)C(CCC4[C@@]5(C)CC[C@H](O)C(C)(C)C5CC[C@]43C)C12 (some centres not stated)
- Potency [1]: 7.96 µM (active)
- Potency [2]: inactive

Structure (SMILES): O=C(CCCCc1ccc2ccccc2c1)C(F)(F)F
- Potency [1]: inactive
- Potency [2]: inactive

Structure (SMILES): OCC1OC(Oc2cc(O)c3c(c2)OC(c2ccc(O)cc2)C(O)C3)C(O)C1O (configuration not stated)
- Potency [1]: inactive
- Potency [2]: inactive

Structure (SMILES): CC1CCC2(O1)C(C)(C)CC(O[C@@H]1O[C@H](CO[C@@H]3OC[C@](O)(CO)[C@H]3O)[C@@H](O)[C@H](O)[C@H]1O)CC2(C)O (some centres not stated)
- Potency [1]: inactive
- Potency [2]: inactive

Structure (SMILES): C1CCN2CC3C[C@@H](CN4CCCC[C@@H]34)[C@H]2C1
- Potency [1]: inactive
- Potency [2]: inactive

Structure (SMILES): Cc1cc(Nc2ncc(Cl)c(Nc3ccccc3S(=O)(=O)C(C)C)n2)c(OC(C)C)cc1C1CCNCC1
- Potency [1]: 3.25 µM (active) and 5.25 µM (active)
- Potency [2]: 2.9 µM (active) and 3.72 µM (active)
